Results taken from PubChem BioAssay (EPA / NIEHS).
“And” between values parts separate entries of the source, which are not always exact repeats. Equal values may be shown once. Records with an inconclusive call do not appear. The source made the active and inactive calls. The calls were made as follows, unless noted: active = hit-call score of the fitted dose curve at least 0.9, where 1 is the maximum; inactive = score below 0.9.

Experiments:
[1] = target: Estrogen-related receptor gamma (Homo sapiens) (UniProt P62508); assay: ATG_ERRg_TRANS: Attagene TRANS-FACTORIAL HepG2 Assay for human Estrogen-Related Receptor gamma (ERRg) (AID 2282977; active = hit-call score of the fitted dose curve at least 0.9, where 1 is the maximum;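 also: hits increase reporter signal over DMSO so potencies reflect activators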); settings: HepG2 Attagene TRANS reporter, ERRg transactivation
In short: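 Exogenous NR-Gal4 chimera activity measured as reporter transcript induction after 24 h in transiently transfected HepG2 cells. RNA reverse-transcribed, PCR-amplified, 6-FAM-labelled and resolved by capillary electrophoresis; increase over DMSO baseline.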

[2] = target: Glucocorticoid receptor (Homo sapiens) (UniProt P04150); assay: ATG_GR_TRANS: Attagene TRANS-FACTORIAL HepG2 Assay for human Glucocorticoid Receptor (GR) (AID 2282978; active = hit-call score of the fitted dose curve at least 0.9, where 1 is the maximum;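 also: activators score as hits since higher reporter transcript over DMSO is fitted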); settings: HepG2 Attagene TRANS GR reporter, mRNA transcription
In short: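 Exogenous NR-GAL4 fusion activity was assessed through induced GAL4-UAS reporter transcripts in transfected human HepG2 cells, quantified after 24 h by RT-PCR and fluorescent capillary electrophoresis with DMSO as baseline.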

[3] = target: Oxysterols receptor LXR-beta (Homo sapiens) (UniProt P55055); assay: ATG_LXRb_TRANS: Attagene TRANS-FACTORIAL HepG2 Assay for human Liver X Receptor beta (LXRb) (AID 2282981; active = hit-call score of the fitted dose curve at least 0.9, where 1 is the maximum); settings: HepG2 Attagene TRANS GAL4-LXRb reporter, mRNA
In short: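 Measures induction of a Gal4-driven reporter transcript in HepG2 cells expressing an exogenous LXRb-Gal4 fusion. Cells are exposed to compound for 24 h before RNA isolation and RT-PCR with capillary electrophoresis detection.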

[4] = target: Hepatocyte nuclear factor 4-alpha (Homo sapiens) (UniProt P41235); assay: ATG_HNF4a_TRANS: Attagene TRANS-FACTORIAL HepG2 Assay for human Hepatocyte Nuclear Factor 4 alpha (HNF4a) (AID 2282982; active = hit-call score of the fitted dose curve at least 0.9, where 1 is the maximum); settings: HepG2 HNF4a transactivation reporter, mRNA readout
In short: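 In this trans-factorial format, a chimeric HNF4a-GAL4 fusion drives a GAL4-UAS reporter in transfected HepG2 liver cells. After 24 h treatment, reporter mRNA induction is measured by RT-PCR with capillary electrophoresis, relative to DMSO.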

[5] = ATG_M_06_TRANS: Attagene TRANS-FACTORIAL HepG2 Assay for M06 Transcription Factor (Internal Marker) (AID 2282983; active = hit-call score of the fitted dose curve at least 0.9, where 1 is the maximum); settings: HepG2 Attagene TRANS M06 internal marker reporter
In short: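 Read-out: fluorescent reporter cDNA fragments resolved by capillary electrophoresis after RT-PCR and HpaI cut. Source cells were HepG2 carrying transfected multi-reporter GAL4 constructs, dosed 24 h. Increase over DMSO control analysed.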

[6] = ATG_M_32_TRANS: Attagene TRANS-FACTORIAL HepG2 Assay for M32 Transcription Factor (Internal Marker) (AID 2282984; active = hit-call score of the fitted dose curve at least 0.9, where 1 is the maximum;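 also: transcript level of a background control reporter unit measured by RT-PCR and capillary electrophoresis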); settings: HepG2 Attagene TRANS M32 internal marker reporter
In short: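 After 24 h dosing of transfected HepG2 cells, total RNA was reverse-transcribed, reporter sequences PCR-amplified, 6-FAM labelled by primer extension and HpaI-digested before capillary electrophoresis. Signal increase over DMSO was fitted.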

[7] = target: Nuclear receptor subfamily 4 group A member 2 (Homo sapiens) (UniProt P43354); assay: ATG_NURR1_TRANS: Attagene TRANS-FACTORIAL HepG2 Assay for human Nuclear Receptor Related Protein 1 (NURR1) (AID 2282985; active = hit-call score of the fitted dose curve at least 0.9, where 1 is the maximum); settings: HepG2 Attagene TRANS reporter, mRNA readout
In short: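 Chimeric NR-Gal4 fusion activity measured in HepG2 after 24 h treatment. Reporter transcripts detected by RT-PCR and capillary electrophoresis fluorescence; positive-direction curve fitting against DMSO.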

[8] = target: Transcriptional activator Myb (Homo sapiens) (UniProt P10242); assay: ATG_Myb_CIS: Attagene CIS-FACTORIAL HepG2 Assay for human Myeloblastosis (Myb) Proto-Oncogene Transcription Factor (AID 2282986); settings: HepG2 Attagene CIS-FACTORIAL Myb reporter transcription; actives raise or lower the signal
In short: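 In this HepG2 transient-transfection format, cis-regulated reporter mRNA is quantified 24 h post-dosing by RT-PCR with capillary electrophoresis, fitted bidirectionally to DMSO baseline.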

[9] = target: Nuclear respiratory factor 1 (Homo sapiens) (UniProt Q16656); assay: ATG_NRF1_CIS: Attagene CIS-FACTORIAL HepG2 Assay for human Nuclear Respiratory Factor 1 (NRF1) Orphan Gene (AID 2282987); settings: HepG2 NRF1 cis-element reporter, Attagene multiplex; actives raise or lower the signal
In short: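 Using DMSO as baseline, gain- or loss-of-signal was fitted for reporter mRNA levels in HepG2 cells transiently transfected with cis-regulated reporter units. Samples were taken 24 h after dosing and read by RT-PCR with capillary electrophoresis.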

[10] = target: Myc proto-oncogene protein (Homo sapiens) (UniProt P01106); assay: ATG_Myc_CIS: Attagene CIS-FACTORIAL HepG2 Assay for human Myelocytomatosis (Myc) Proto-Oncogene Transcription Factor (AID 2282990); settings: HepG2, Attagene cis-reporter transcription factor activity; actives raise or lower the signal
In short: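 Multiplexed cis-reporter transcription in HepG2 cells after 24 h chemical treatment. Reporter mRNA measured by RT-PCR and capillary electrophoresis fluorescence; activity fitted bidirectionally against DMSO control.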

[11] = ATG_NRF2_ARE_CIS: Attagene CIS-FACTORIAL HepG2 Assay for human Nuclear Factor Erythroid 2 Related Factor 2 (NFR2) response to Antioxidant Response Elements (ARE) (AID 2282992); settings: HepG2 Attagene ARE/NRF2 reporter, transcription factor activity; actives raise or lower the signal
In short: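 Readout: reporter mRNA quantified by RT-PCR plus FAM-labelled primer extension, HpaI digestion and capillary electrophoresis, 24 h after dosing transfected HepG2 cells. Gain or loss of signal is fitted bidirectionally against DMSO baseline.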

[12] = ATG_Oct_MLP_CIS: Attagene CIS-FACTORIAL HepG2 Assay for human Octamer-Binding Transcription Factor (Oct) (AID 2282993); settings: HepG2 Attagene cis-factorial Oct reporter, mRNA; actives raise or lower the signal
In short: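 Transfected HepG2 cells, 24 h treatment. Reporter mRNA quantified by RT-PCR–capillary electrophoresis; bidirectional fitting against DMSO.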

[13] = target: Cellular tumor antigen p53 (Homo sapiens) (UniProt P04637); assay: ATG_p53_CIS: Attagene CIS-FACTORIAL HepG2 Assay for human p53 Transcription Factor (AID 2282994); settings: HepG2 p53 cis-element reporter, Attagene mRNA; actives raise or lower the signal
In short: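 Read-out: reporter mRNA by RT-PCR plus capillary electrophoresis with fluorescence detection. Human HepG2 liver cells carried transfected multi-reporter cis-element constructs, dosed 24 h. Gain or loss of signal fitted bidirectionally against DMSO control.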

[14] = target: Oxysterols receptor LXR-alpha (Homo sapiens) (UniProt Q13133); assay: ATG_LXRa_TRANS: Attagene TRANS-FACTORIAL HepG2 Assay for human Liver X Receptor alpha (LXRa) (AID 2282980; active = hit-call score of the fitted dose curve at least 0.9, where 1 is the maximum); settings: HepG2 Attagene TRANS reporter, LXRa transactivation
In short: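 Read-out: reporter transcript levels by RT-PCR plus capillary electrophoresis, fluorescence intensity. Transiently transfected HepG2, exogenous NR-GAL4 chimera, GAL4-UAS reporters; 24 h compound exposure. Activity = increase over DMSO negative control.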

[15] = ATG_NFI_CIS: Attagene CIS-FACTORIAL HepG2 Assay for human Nuclear Factor I (NFI) (AID 2282989); settings: HepG2 cis-regulatory reporter, NFI response element transcription; actives raise or lower the signal
In short: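 Reporter transcription driven by endogenous transcription factors in HepG2 cells; 24 h treatment. Quantitation by labelled RT-PCR fragments on capillary electrophoresis, gain- or loss-of-signal relative to DMSO.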

[16] = ATG_NF_kB_CIS: Attagene CIS-FACTORIAL HepG2 Assay for human Nuclear Factor Kappa B (NF-kB) (AID 2282991); settings: HepG2 Attagene cis-factorial NF-kB reporter mRNA; actives raise or lower the signal
In short: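 Endpoint from a 52-component multiplexed HepG2 reporter panel: cis-regulated transcription units transiently transfected, 24 h dosing, reporter mRNA quantified by RT-PCR and capillary electrophoresis, scored as increase or decrease against DMSO.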

[17] = BSK_3C_TissueFactor: BioMAP Diversity Plus: 3C Assay for Tissue Factor Biomarker Activity (AID 2282997); settings: BioMAP 3C HUVEC, tissue factor biomarker readout; actives raise or lower the signal
In short: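 HUVEC, 3C system, 24 h post-dose; Tissue Factor by ELISA; bidirectional fit vs DMSO baseline.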

[18] = BSK_3C_uPAR: BioMAP Diversity Plus: 3C Assay for Urokinase-type plasminogen activator receptor (uPAR) Biomarker Activity (AID 2282998); settings: BioMAP 3C HUVEC, uPAR biomarker ELISA; actives raise or lower the signal
In short: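 Readout: ELISA for surface uPAR. System: human umbilical vein endothelial primary cells, 24 h after chemical exposure. Analysis: bidirectional fit, DMSO baseline.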

[19] = BSK_3C_VCAM1: BioMAP Diversity Plus: 3C Assay for Vascular cell adhesion molecule 1 (VCAM1) Biomarker Activity (AID 2282999); settings: BioMAP 3C HUVEC, VCAM1 ELISA, cytokine-stimulated; actives raise or lower the signal
In short: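 Vascular primary endothelium (human umbilical vein) was exposed to chemicals and assayed 24 h later. VCAM-1 levels came from ELISA, with DMSO serving as baseline for bidirectional fitting.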

[20] = target: Bile acid receptor (Homo sapiens) (UniProt Q96RI1); assay: ATG_FXR_TRANS: Attagene TRANS-FACTORIAL HepG2 Assay for Farnesoid X Receptor (FXR) (AID 2282979; active = hit-call score of the fitted dose curve at least 0.9, where 1 is the maximum;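 also: hits raise reporter mRNA above DMSO so AC50 marks FXR activation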); settings: HepG2 Attagene TRANS FXR-GAL4 reporter transcription
In short: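 Read-out: fluorescent reporter transcripts quantified by capillary electrophoresis after RT-PCR of total RNA. Source cells were HepG2 transiently carrying chimeric NR-GAL4 plus GAL4-UAS reporter units, dosed 24 h. Activity fitted upward relative to DMSO baseline.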

Measured: AC50

Sequence of Nuclear receptor subfamily 4 group A member 2 (Homo sapiens) (P43354 whole entry, looked up, the tested form may be a part): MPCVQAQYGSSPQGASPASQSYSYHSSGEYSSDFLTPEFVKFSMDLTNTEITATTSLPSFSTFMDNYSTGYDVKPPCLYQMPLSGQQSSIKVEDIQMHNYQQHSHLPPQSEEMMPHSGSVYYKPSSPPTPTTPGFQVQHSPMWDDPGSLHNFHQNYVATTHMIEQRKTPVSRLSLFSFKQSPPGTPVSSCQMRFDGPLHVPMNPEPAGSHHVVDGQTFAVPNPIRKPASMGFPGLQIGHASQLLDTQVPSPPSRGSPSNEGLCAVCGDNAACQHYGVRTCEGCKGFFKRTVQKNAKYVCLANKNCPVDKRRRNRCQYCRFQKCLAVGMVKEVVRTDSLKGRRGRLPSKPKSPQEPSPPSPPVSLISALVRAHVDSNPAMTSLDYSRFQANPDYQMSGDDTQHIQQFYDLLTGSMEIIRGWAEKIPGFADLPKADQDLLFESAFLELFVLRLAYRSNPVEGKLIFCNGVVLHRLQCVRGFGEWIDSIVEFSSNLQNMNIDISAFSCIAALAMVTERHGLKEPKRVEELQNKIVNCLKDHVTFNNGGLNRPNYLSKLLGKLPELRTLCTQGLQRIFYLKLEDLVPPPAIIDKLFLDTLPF
Sequence of Myc proto-oncogene protein (Homo sapiens) (P01106 whole entry, looked up): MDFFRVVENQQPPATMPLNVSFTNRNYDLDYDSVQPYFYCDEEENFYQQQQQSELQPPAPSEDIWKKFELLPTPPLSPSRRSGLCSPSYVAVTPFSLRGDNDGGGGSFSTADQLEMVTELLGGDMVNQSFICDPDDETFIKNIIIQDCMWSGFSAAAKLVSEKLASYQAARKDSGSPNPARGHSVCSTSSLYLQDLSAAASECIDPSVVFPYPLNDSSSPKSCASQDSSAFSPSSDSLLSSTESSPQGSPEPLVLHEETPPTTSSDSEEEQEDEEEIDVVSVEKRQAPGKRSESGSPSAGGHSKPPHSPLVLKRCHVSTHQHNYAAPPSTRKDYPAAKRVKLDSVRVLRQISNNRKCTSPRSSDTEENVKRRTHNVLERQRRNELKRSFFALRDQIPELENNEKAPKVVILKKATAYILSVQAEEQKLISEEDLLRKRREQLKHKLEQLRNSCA
Sequence of Oxysterols receptor LXR-alpha (Homo sapiens) (Q13133 whole entry, looked up, the tested form may be a part): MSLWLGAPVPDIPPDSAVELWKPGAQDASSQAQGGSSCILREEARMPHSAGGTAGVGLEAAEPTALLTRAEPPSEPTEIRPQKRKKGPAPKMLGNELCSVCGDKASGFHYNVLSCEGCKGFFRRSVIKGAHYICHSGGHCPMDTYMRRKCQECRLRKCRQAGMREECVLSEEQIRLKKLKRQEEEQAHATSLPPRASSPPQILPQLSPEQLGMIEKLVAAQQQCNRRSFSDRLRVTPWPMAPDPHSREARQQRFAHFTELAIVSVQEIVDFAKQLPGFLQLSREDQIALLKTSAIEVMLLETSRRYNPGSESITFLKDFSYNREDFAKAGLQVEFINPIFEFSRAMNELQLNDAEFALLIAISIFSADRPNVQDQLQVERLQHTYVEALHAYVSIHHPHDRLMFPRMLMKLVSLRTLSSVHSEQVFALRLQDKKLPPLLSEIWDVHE
Sequence of Hepatocyte nuclear factor 4-alpha (Homo sapiens) (P41235 whole entry, looked up, the tested form may be a part): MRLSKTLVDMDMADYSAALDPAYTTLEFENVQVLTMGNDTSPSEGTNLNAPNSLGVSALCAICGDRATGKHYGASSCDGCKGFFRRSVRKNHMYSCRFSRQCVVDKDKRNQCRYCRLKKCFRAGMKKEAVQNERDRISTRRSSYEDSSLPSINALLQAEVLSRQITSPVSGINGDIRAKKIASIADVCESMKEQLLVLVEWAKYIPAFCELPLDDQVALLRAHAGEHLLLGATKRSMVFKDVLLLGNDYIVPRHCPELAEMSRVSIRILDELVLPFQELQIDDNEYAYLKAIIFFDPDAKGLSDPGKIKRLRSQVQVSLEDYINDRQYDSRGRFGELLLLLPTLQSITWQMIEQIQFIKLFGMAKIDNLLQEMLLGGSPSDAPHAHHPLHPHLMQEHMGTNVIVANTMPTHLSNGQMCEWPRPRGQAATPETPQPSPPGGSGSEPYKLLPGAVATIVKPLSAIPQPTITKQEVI
Sequence of Transcriptional activator Myb (Homo sapiens) (P10242 whole entry, looked up): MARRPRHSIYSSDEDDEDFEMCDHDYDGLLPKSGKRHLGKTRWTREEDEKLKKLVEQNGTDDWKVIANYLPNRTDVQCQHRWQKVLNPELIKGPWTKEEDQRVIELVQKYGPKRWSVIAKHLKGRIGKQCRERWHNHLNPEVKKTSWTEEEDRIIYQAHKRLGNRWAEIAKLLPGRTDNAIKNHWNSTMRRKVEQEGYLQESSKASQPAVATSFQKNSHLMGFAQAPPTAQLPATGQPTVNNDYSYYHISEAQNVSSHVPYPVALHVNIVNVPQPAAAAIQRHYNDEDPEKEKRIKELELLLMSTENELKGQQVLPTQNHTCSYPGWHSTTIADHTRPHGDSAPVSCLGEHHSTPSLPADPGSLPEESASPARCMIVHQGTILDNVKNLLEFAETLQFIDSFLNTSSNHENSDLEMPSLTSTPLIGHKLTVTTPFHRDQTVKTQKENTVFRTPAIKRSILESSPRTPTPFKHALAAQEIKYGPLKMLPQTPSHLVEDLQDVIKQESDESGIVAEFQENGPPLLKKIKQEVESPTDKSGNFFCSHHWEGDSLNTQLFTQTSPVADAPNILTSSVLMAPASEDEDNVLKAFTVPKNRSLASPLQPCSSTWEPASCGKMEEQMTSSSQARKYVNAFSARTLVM
Sequence of Nuclear respiratory factor 1 (Homo sapiens) (Q16656 whole entry, looked up): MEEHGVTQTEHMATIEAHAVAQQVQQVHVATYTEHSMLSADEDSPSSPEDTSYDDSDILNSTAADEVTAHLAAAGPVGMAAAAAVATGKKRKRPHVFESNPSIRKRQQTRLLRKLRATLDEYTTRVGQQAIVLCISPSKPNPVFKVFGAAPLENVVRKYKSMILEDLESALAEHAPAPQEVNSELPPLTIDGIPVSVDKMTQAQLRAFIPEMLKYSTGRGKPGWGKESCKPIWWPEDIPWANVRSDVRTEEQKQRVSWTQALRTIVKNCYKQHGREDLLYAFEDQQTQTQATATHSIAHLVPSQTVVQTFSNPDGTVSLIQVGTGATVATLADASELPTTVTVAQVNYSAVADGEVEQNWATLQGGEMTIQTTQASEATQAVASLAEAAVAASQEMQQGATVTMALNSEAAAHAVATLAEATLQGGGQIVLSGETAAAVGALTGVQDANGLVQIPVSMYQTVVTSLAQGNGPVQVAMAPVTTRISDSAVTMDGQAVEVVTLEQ
Sequence of Glucocorticoid receptor (Homo sapiens) (P04150 whole entry, looked up, the tested form may be a part): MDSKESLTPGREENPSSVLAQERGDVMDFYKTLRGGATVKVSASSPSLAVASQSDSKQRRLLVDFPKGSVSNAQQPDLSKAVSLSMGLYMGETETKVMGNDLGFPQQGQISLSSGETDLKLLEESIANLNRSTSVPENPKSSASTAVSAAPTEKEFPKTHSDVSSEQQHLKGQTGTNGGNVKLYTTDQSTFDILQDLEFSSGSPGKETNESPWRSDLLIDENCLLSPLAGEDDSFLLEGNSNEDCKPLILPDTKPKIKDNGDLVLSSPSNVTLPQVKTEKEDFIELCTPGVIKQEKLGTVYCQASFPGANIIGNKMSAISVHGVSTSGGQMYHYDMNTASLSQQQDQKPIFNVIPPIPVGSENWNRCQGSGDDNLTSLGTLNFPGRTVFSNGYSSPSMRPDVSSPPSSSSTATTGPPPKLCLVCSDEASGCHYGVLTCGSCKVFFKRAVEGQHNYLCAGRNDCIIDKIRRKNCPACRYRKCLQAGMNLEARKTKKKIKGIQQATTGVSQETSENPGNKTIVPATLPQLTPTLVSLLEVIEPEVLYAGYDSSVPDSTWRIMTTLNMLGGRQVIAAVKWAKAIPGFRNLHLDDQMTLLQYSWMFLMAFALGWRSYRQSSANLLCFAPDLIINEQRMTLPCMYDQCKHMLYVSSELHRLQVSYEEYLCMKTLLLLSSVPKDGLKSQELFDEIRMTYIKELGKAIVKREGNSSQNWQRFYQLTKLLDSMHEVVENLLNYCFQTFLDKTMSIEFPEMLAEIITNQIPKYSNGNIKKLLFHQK
Sequence of Oxysterols receptor LXR-beta (Homo sapiens) (P55055 whole entry, looked up, the tested form may be a part): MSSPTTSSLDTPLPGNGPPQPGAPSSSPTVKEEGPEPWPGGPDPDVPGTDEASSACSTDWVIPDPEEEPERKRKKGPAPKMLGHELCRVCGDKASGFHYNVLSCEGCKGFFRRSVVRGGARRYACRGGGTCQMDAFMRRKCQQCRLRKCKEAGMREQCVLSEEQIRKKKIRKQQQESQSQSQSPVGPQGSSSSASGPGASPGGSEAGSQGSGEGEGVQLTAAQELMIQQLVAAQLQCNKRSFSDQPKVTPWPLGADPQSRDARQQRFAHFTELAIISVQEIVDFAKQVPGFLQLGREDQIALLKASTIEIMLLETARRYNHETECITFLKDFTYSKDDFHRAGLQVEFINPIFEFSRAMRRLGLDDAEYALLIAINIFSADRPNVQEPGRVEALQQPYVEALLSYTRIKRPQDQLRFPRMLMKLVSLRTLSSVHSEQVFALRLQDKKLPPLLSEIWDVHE
Sequence of Cellular tumor antigen p53 (Homo sapiens) (P04637 whole entry, looked up): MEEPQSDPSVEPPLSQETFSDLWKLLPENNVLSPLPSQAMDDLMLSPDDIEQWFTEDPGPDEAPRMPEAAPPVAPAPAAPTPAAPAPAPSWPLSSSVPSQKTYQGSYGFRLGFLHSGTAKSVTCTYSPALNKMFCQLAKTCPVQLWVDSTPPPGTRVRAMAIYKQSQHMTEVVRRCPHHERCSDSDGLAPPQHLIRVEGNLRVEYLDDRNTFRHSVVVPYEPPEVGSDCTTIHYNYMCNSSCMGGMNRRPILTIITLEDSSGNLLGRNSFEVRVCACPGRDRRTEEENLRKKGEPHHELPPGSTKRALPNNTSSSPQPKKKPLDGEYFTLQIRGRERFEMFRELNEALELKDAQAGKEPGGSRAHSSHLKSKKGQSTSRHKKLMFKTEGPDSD

O=C(O)c1cc(O)c2ccccc2c1O
active: [7] 1.1 µM | [8] 57.4 µM | [10] 43.6 µM | [11] 7.34 µM
inactive: [1] | [2] | [3] | [4] | [5] | [6] | [9] | [12] | [13]

CC(C)c1cccc(C(C)C)c1N
not listed: [10] | [20]
inactive: all other assays above

CCCCC(CC)COC(=O)/C=C/c1ccc(OC)cc1 (stereo not drawn)
not listed: [3] | [9] | [17] | [18] | [19] | [20]
inactive: all other assays above

COC(OC)(C(=O)c1ccccc1)c1ccccc1
not listed: [3] | [6] | [13] | [14] | [15] | [20]
inactive: all other assays above

COc1ccc(C(=O)/C(Br)=C\C(=O)O)cc1
active: [16] 13 µM | [11] 2.53 µM | [12] 49.4 µM | [17] 11.9 µM and 10.2 µM | [18] 29.7 µM and 31.7 µM | [19] 14.2 µM and 20 µM
not listed: [2] | [14]
inactive: all other assays above

CCC1(C)C(=O)N(Cl)C(=O)N1Cl (stereo not drawn)
active: [11] 27.1 µM | [12] 27.4 µM
not listed: [3] | [5] | [9] | [14] | [15] | [20]
inactive: all other assays above

C=C(C)C(=O)OCCCCCCCCCCCC
not listed: [3] | [5] | [14] | [20]
inactive: all other assays above

CCOC(=O)/C=C\C(=O)OCC
active: [11] 11.4 µM
not listed: [5] | [14] | [16] | [20]
inactive: all other assays above

O=S(=O)(O)c1ccc(Nc2nc(Nc3ccc(C=Cc4ccc(Nc5nc(Nc6ccc(S(=O)(=O)O)cc6)nc(N(CCO)CCO)n5)cc4S(=O)(=O)O)c(S(=O)(=O)O)c3)nc(N(CCO)CCO)n2)cc1
not listed: [3] | [14] | [16] | [17] | [18] | [19] | [20]
inactive: all other assays above

COC(=O)CC(C)CCC=C(C)C (stereo not drawn)
not listed: [5] | [7] | [14] | [16] | [17] | [18] | [19]
inactive: all other assays above

O=C(Cl)c1c(Cl)c(Cl)c(C(=O)Cl)c(Cl)c1Cl
not listed: [3] | [6] | [10] | [16]
inactive: all other assays above

CCOC(=O)C1=NN(c2ccc(Cl)cc2Cl)C(C)(C(=O)OCC)C1 (stereo not drawn)
active: [7] 168 µM
not listed: [3] | [5] | [15]
inactive: all other assays above

[Cl][Sc]([Cl])[Cl]
inactive: [1] | [2] | [3] | [4] | [8] | [9] | [15] | [10] | [11] | [12] | [13]

CCCCNC(=S)NCCCC
not listed: [3] | [7] | [14] | [15] | [17] | [18] | [19]
inactive: all other assays above

CC1=CP(=O)(c2ccccc2)CC1 (stereo not drawn)
inactive: [1] | [2] | [20] | [7] | [8] | [9] | [10] | [16] | [11] | [12] | [13]

CN(C)c1ccc2nc3ccc(=[N+](C)C)cc-3sc2c1
active: [9] 15 µM | [11] 2.2 µM
not listed: [2] | [6] | [14] | [16] | [17] | [18] | [19]
inactive: all other assays above

Cn1ccnc1
not listed: [3] | [5] | [9] | [17] | [18] | [19]
inactive: all other assays above

CCN(CC)c1cccc(C)c1
not listed: [5] | [15] | [17] | [18] | [19] | [20]
inactive: all other assays above

CC(Cl)COP(=O)(OCC(C)Cl)OCC(C)Cl (stereo not drawn)
not listed: [5] | [10] | [14] | [16] | [20]
inactive: all other assays above
